A selection: hits, their analogues and other compounds. The true share with any hit is near 2.2%.
APP 5UTR inh – APP translation inhibition. SH-SY5Y APP 5'UTR-luciferase reporter, luminescence. inhibition, % at 2 µM. AID 1285. actives 0.82% (n = 190,000);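 active = inhibition above a set limit, derived from the sample mean plus 3 SD, cut at about 45% in these data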
KLF5 inhibitor – inhibitors of KLF5 expression; DLD-1 KLF5 promoter-luciferase reporter, luminescence; actives 0.23% (n = 290,000); inhibition, % at 5 µM;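 active = inhibition above a per-plate limit of that plate's mean compound inhibition plus 3 SD, cut at about 60% in these data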;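 note: higher means less KLF5 promoter-driven luciferase light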
Ba/F3 V617F tox – reduce viability of Ba/F3 cells dependent on JAK2V617F | AID 1446 | Ba/F3 EpoR-JAK2V617F viability, ATP luminescence | inhibition, % at 5.6 µM | actives 1.1% (n = 220,000);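 active = inhibition above the campaign mean plus 3 SD over all tested compounds, cut at about 24% in these data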;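 note: cytokine-independent growth of Ba/F3 cells driven by EpoR plus mutant JAK2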
aSyn UTR inh – 5' untranslated region of α-synuclein, MLPCN primary screen; alpha-synuclein 5'UTR reporter, inhibitor activity; inhibition, % (tested at 7.5 µM); actives 0.82% (n = 300,000); in the data active = inhibition above about 60%;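 note: H4 neuroglioblastoma cells stably carrying SNCA 5'UTR luciferase fusion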
BaF3 parental – parental Ba/F3 viability inhibition as JAK2V617F counter-screen | inhibition, % at 5.6 µM | actives 1.1% (n = 220,000) | CellTiter-Glo ATP luminescence;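 active = inhibition above a per-campaign cutoff, the mean inhibition of all tested compounds plus 3 SD, cut at about 27% in these data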
IEC-6 tox-1 – IEC-6 cytotoxicity, counter-screen for KLF5 inhibitors | luminescence viability | actives 0.78% (n = 290,000) | inhibition, % at 5 µM; in the data active = inhibition above about 22%
KLF5 confirm – confirmation of KLF5 inhibitors; shares compounds with KLF5 inhibitor; DLD-1 KLF5 promoter firefly luciferase reporter, luminescence; inhibition, % at 4 µM; actives 79% (n = 610); AID 1834;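 active = inhibition above a set limit taken from the earlier primary screen, cut at about 63% in these data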
IEC-6 tox-2 – rat IEC-6 cytotoxicity, KLF5 inhibitor counter-screen; shares compounds with KLF5 inhibitor; actives 56% (n = 610); inhibition, % at 4 µM; IEC-6 rat intestinal cells, viability luminescence; in the data active = inhibition above about 23%;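 note: cells exposed to compounds for 48 hours before viability read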
Hits are given with their value.

Screening O=C(c1ccccc1)c1cc([N+](=O)[O-])ccc1N1CCOCC1 returned APP 5UTR inh 92.0, KLF5 inhibitor 73.6, Ba/F3 V617F tox 71.3, aSyn UTR inh 101.3, BaF3 parental 74.2, IEC-6 tox-1 80.5, KLF5 confirm 72.4 and IEC-6 tox-2 57.7.
Screening Cc1ccc(NC(=O)C[n+]2cc(-c3ccccc3)n3c2CCC3)cc1 returned KLF5 inhibitor inactive, Ba/F3 V617F tox inactive, aSyn UTR inh inactive, BaF3 parental inactive and IEC-6 tox-1 inactive.
For O=C(O)c1ccc(N=Nc2c(O)ccc3ncccc23)cc1 the results were KLF5 inhibitor 86.8, aSyn UTR inh inactive, IEC-6 tox-1 inactive, KLF5 confirm inactive and IEC-6 tox-2 inactive.
Screening CC(C)(C)c1ccc(C(=O)O/N=C(\N)c2ccccc2)cc1 returned KLF5 inhibitor 71.3, aSyn UTR inh inactive, IEC-6 tox-1 inactive, KLF5 confirm 65.8 and IEC-6 tox-2 inactive.
O=C(N/N=C/c1cccs1)c1cc(-c2ccncc2)nc2ccccc12 was read as APP 5UTR inh 94.6, KLF5 inhibitor 75.3, Ba/F3 V617F tox 68.9, aSyn UTR inh 61.9, BaF3 parental 72.9, IEC-6 tox-1 71.8, KLF5 confirm 82.5 and IEC-6 tox-2 59.9.
For OC(CNCC1COc2ccccc2O1)COc1ccc(Cl)cc1 (stereo not drawn) the results were KLF5 inhibitor inactive, aSyn UTR inh inactive and IEC-6 tox-1 inactive.
O=C(N/N=C/c1c(O)ccc2ccccc12)c1ccc(Br)o1 was read as KLF5 inhibitor 67.6, aSyn UTR inh 106.3, IEC-6 tox-1 inactive, KLF5 confirm 86.4 and IEC-6 tox-2 inactive.
Screening Cc1ccc(CCNC(=O)C2CCC(=O)N2Cc2ccc(F)cc2)cc1 (stereo not drawn) returned KLF5 inhibitor inactive, aSyn UTR inh inactive and IEC-6 tox-1 inactive.
Screening Cc1cc(=O)[nH]c(SCC(=O)Nc2cc(S(=O)(=O)N(C)C)ccc2Cl)n1 returned APP 5UTR inh inactive, KLF5 inhibitor inactive, Ba/F3 V617F tox inactive, aSyn UTR inh inactive, BaF3 parental inactive and IEC-6 tox-1 inactive.
For CCOc1cccc(/C=N/NC(=O)c2ccc3c(c2)OCCO3)c1O the results were KLF5 inhibitor 65.0, aSyn UTR inh inactive, IEC-6 tox-1 inactive, KLF5 confirm 93.4 and IEC-6 tox-2 inactive.
CC1CCCCN1C(=O)C1CCN(c2nc(-c3ccccc3)nc3c2CCC3)CC1 (stereo not drawn) was read as KLF5 inhibitor inactive, aSyn UTR inh inactive and IEC-6 tox-1 inactive.
O=[N+]([O-])c1cc(CN2CCN(c3ccccc3)CC2)c(O)c2ncccc12 was read as APP 5UTR inh 80.1, KLF5 inhibitor 76.3, Ba/F3 V617F tox 73.6, aSyn UTR inh 82.0, BaF3 parental 75.5, IEC-6 tox-1 51.8, KLF5 confirm 89.2 and IEC-6 tox-2 76.6.
Screening Cc1cc2c(=O)n(C)c(SCC(=O)Nc3ccccc3C)nc2s1 returned aSyn UTR inh inactive.
Screening CCOc1ccc(NC(=O)CCS(=O)(=O)c2ccc(Br)cc2)cc1 returned KLF5 inhibitor inactive, aSyn UTR inh inactive and IEC-6 tox-1 inactive.
Screening C#Cc1ccc([C@@H]2C=C(C(=O)N3CCN(Cc4ccccc4)CC3)O[C@H](OCCCCO)C2)cc1 returned APP 5UTR inh inactive, KLF5 inhibitor 66.0, Ba/F3 V617F tox 93.9, aSyn UTR inh 98.8, BaF3 parental 87.5, IEC-6 tox-1 inactive, KLF5 confirm 72.9 and IEC-6 tox-2 inactive.
`COc1ccc(C(=O)Nc2nc3ccccc3[nH]2)cc1` gave KLF5 inhibitor 65.4, aSyn UTR inh 70.7, IEC-6 tox-1 inactive, KLF5 confirm inactive and IEC-6 tox-2 inactive.
CCN(CC)c1ccc(/C=N/NC(=O)c2cccc(S(=O)(=O)Nc3ccccc3OC)c2)c(O)c1 was read as APP 5UTR inh 69.7, KLF5 inhibitor 74.4, Ba/F3 V617F tox inactive, aSyn UTR inh 95.2, BaF3 parental inactive, IEC-6 tox-1 30.6, KLF5 confirm 79.1 and IEC-6 tox-2 33.5.
C/C(=N\Nc1ccc2nncn2n1)c1ccccn1 was read as KLF5 inhibitor 67.8, Ba/F3 V617F tox 75.9, aSyn UTR inh 93.9, BaF3 parental 68.6, IEC-6 tox-1 inactive, KLF5 confirm 76.2 and IEC-6 tox-2 82.9.
CN=c1scc(-c2ccccc2F)n1/N=C/c1ccc[nH]1 was read as APP 5UTR inh 55.1, KLF5 inhibitor 94.2, Ba/F3 V617F tox inactive, aSyn UTR inh 83.1, BaF3 parental inactive, IEC-6 tox-1 inactive, KLF5 confirm 106.4 and IEC-6 tox-2 inactive.
`N/C(=N\OC(=O)c1ccc2ccccc2c1)c1ccccn1` gave APP 5UTR inh inactive, KLF5 inhibitor 86.3, Ba/F3 V617F tox inactive, aSyn UTR inh 95.5, BaF3 parental inactive, IEC-6 tox-1 inactive, KLF5 confirm inactive and IEC-6 tox-2 inactive.
`O=C(CSCC(=O)Nc1ccccc1)N/N=C/c1c(O)ccc2ccccc12` gave APP 5UTR inh 65.9, KLF5 inhibitor 67.5, Ba/F3 V617F tox inactive, aSyn UTR inh 76.3, BaF3 parental inactive, IEC-6 tox-1 inactive, KLF5 confirm 78.7 and IEC-6 tox-2 inactive.
Cc1cc(=O)[nH]c2ccc(S(=O)(=O)NC3CCCCC3)cc12 was read as KLF5 inhibitor inactive, aSyn UTR inh inactive and IEC-6 tox-1 inactive.
O=C(COc1ccc(S(=O)(=O)NC2CCCCC2)cc1)NCCC1=CCCCC1 was read as APP 5UTR inh inactive, KLF5 inhibitor inactive, Ba/F3 V617F tox inactive, aSyn UTR inh inactive, BaF3 parental inactive and IEC-6 tox-1 inactive.
`COc1cc(C(=O)N/N=C(\C)c2ccccn2)cc(OC)c1OC` gave KLF5 inhibitor 83.5, aSyn UTR inh 109.2, IEC-6 tox-1 95.5, KLF5 confirm inactive and IEC-6 tox-2 35.0.
CCN(C(=O)CSC1=Nc2ccccc2C2CC=NN12)C1CCS(=O)(=O)C1 (stereo not drawn) was read as APP 5UTR inh inactive, KLF5 inhibitor inactive, Ba/F3 V617F tox inactive, aSyn UTR inh inactive, BaF3 parental inactive and IEC-6 tox-1 inactive.
O=C(c1cc(-c2ccccc2Cl)on1)N1CCCC1 was read as KLF5 inhibitor 74.3, aSyn UTR inh inactive, IEC-6 tox-1 inactive, KLF5 confirm 65.3 and IEC-6 tox-2 inactive.
For COC(=O)c1sccc1NC(=O)c1cc(-c2cccc(C)c2)nc2ccccc12 the results were APP 5UTR inh inactive, KLF5 inhibitor inactive, Ba/F3 V617F tox inactive, aSyn UTR inh inactive, BaF3 parental inactive and IEC-6 tox-1 inactive.
Cc1ccc(C(=O)Nc2cnc3ccccc3c2)cc1 was read as APP 5UTR inh inactive, KLF5 inhibitor 96.9, Ba/F3 V617F tox inactive, aSyn UTR inh 103.5, BaF3 parental inactive, IEC-6 tox-1 inactive, KLF5 confirm 104.6 and IEC-6 tox-2 inactive.
`CNc1ccc(S(=O)(=O)NC)cc1[N+](=O)[O-]` gave APP 5UTR inh inactive, KLF5 inhibitor inactive, Ba/F3 V617F tox inactive, aSyn UTR inh inactive, BaF3 parental inactive and IEC-6 tox-1 inactive.

From PubChem BioAssay
